Shown are actives, neighbours in structure and some others; about 6.5% of the full set was active somewhere.
HCMV antiviral: qHTS Assay for inhibitors of the human cytomegalovirus (HCMV); hit rate 4.5% among 410,000; AID 1259415, 2018; HFF cells, HCMV-luciferase reporter, 72 h; active compounds read low; activity change, negative = inhibition, % at 57.5 µM; in the data active = activity change below about -60%; inconclusive = no clear call, values can overlap the other calls; inactive = above about -39%
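Inhibition of viral replication was scored as loss of reporter luminescence in HFFs infected with HCMV-luciferase (MOI 1 PFU/cell) for 72 h; compounds tested at 2 doses, normalized to buffer and Salinomycin controls.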
MARV entry inh: qHTS for inhibitors of binding or entry into cells for Marburg Virus. Marburg virus pseudotyped entry inhibition, cell reporter. Potency, µM (doses to about 37.8 µM), for the others: at the highest dose activity change, negative = inhibition, usual class: inhibitors. hit rate 1.8% among 300,000; calls by dose curve; tested in HEK293 cells; note: potency is the fitted concentration of half-maximal effect
VACV Venus inh: qHTS for Stage-Specific Inhibitors of Vaccinia Orthopoxvirus: Venus Reporter Primary qHTS; AID 720580, 2013; Vaccinia virus Venus reporter expression, fluorescence; hit rate 0.46% among 330,000; Potency, µM (doses to about 36.5 µM), inactives show at the top dose activity change, negative = inhibition, most hits filed as inhibitors; calls by dose curve; tested in A549 cells; note: potency is the fitted concentration of half-maximal effect; nearly all actives have a fitted effect of over 30% in size
LASV entry inh: qHTS for Inhibitors of binding or entry into cells for Lassa Virus. Lassa virus pseudotype entry inhibition, cell reporter. Potency, µM (doses to about 37.9 µM), without a hit: at the highest dose activity change, negative = inhibition, usual class: inhibitors. hit rate 1.2% among 300,000. AID 540256, 2011; calls by dose curve; tested in HEK293 cells; note: potency is the fitted concentration of half-maximal effect; nearly all actives have a fitted effect of over 50% in size
FMDV inh: High Throughput Screening for Foot and Mouth Disease Virus Antivirals. FMDV antiviral cell-based qHTS. Potency, µM (doses to about 57.9 µM), without a hit: top-dose activity change, negative = inhibition, actives largely listed as inhibitors. hit rate 1.2% among 410,000; calls by dose curve; tested in HEK293T cells; note: read-out not given here; potency is the fitted concentration of half-maximal effect; nearly all actives have a fitted effect of over 45% in size
Vaccinia mCherry: qHTS for Stage-Specific Inhibitors of Vaccinia Orthopoxvirus: mCherry Reporter Primary qHTS | Vaccinia virus mCherry reporter infection, fluorescence | Potency, µM (series often up to 36.5 µM), for the others: at the highest dose activity change, negative = inhibition, hits mostly inhibitors | hit rate 0.63% among 310,000; calls by dose curve; tested in A549 cells; note: potency is the fitted concentration of half-maximal effect; nearly all actives have a fitted effect of over 35% in size
* marks the source's active call; other numbers are inactive results; i = inactive; ? = inconclusive; nt = not tested or not shown; + = active, no number; ! = repeats disagree; [ ] = remark or other dose. % is set by controls: 0 for no effect and ±100 for the full control effect.

SMILES | HCMV antiviral | MARV entry inh | VACV Venus inh | LASV entry inh | FMDV inh | Vaccinia mCherry
Cc1ccc(Cn2nnc3c(=O)n(CC(=O)N4CCN(c5ccccc5)CC4)cnc32)cc1 | -65* | -1% | -15% | -2% | nt | -8%
COc1ccc(S(=O)(=O)N2CCCCC2)cc1NS(=O)(=O)c1ccccc1 | -34 | -7% | -7% | -20% | 7% | -3%
O=C(c1cc(-c2ccc(Br)cc2)n[nH]1)N1CCN(S(=O)(=O)c2ccc(Br)s2)CC1 | + | nt | -21% | ? | ? | -26%
Cc1ccc(OCc2cc(C(=O)NC3CCc4ccccc43)no2)cn1 (stereo not given) | 15 | nt | nt | nt | -29% | nt
CCN(CC)CCCN1C(=O)C(=O)/C(=C(\O)c2ccc(Cl)cc2)[C@@H]1c1ccccn1 | nt | 16% | nt | nt | nt | nt
COc1cc(/C=N/NC(=O)c2ccc(COc3cc(C)ccc3C(C)C)cc2)cc(OC)c1O | -88* | ? | -7% | ? | ? | -14%
c1ccc(C[n+]2cccc3c4ccccc4ccc32)cc1 | -94* | ? | ? | 7.1µM* | ? | ?
CCOC(=O)c1cc(C)n(CC2CCC(C(=O)Nc3ccc(Cl)cc3)CC2)c1C (stereo not given) | -80* | nt | -22%[7.34 µM] | -22%[46.1 µM] | ? | -23%[7.34 µM]
Cn1c(=O)c2ncn(CC(=O)Nc3ccc(N4CCOCC4)cc3)c2n(C)c1=O | -3 | -12% | nt | -1% | -2% | nt
CCOc1ccc(C(=O)OC(C)CN2CCN(C)CC2)cc1 (stereo not given) | 75 | -2% | -6% | -6% | 11% | -2%
O=C(O)CSc1nc2c(c(C(F)(F)F)n1)CCc1ccccc1-2 | -22 | ? | -12% | 7% | -9% | -11%
Cc1cc(Br)ccc1NC(=O)C(Cc1ccccc1)NS(=O)(=O)c1ccc(Br)s1 (stereo not given) | -104* | 3%[46.1 µM] | -20% | -1%[46.1 µM] | -18% | -18%
COCCn1cnc2c1c(=O)n(Cc1ccc(C#N)cc1)c(=O)n2Cc1ccccc1 | -61* | ? | 2% | -16%[46.1 µM] | 1% | -6%
Cc1ccc(CNC(=O)C2CCCN(c3cnccn3)C2)cc1 (stereo not given) | ? | nt | nt | nt | -3% | nt
COCC(C)n1c(SCc2cc(=O)n3cc(C)ccc3n2)nc2ccccc2c1=O (stereo not given) | -61* | 5µM* | 4% | 6.3µM* | -29% | -10%
C=CCCN(Cc1ccc(C)cc1)S(=O)(=O)C=C | nt | nt | nt | 0%[46.1 µM] | nt | nt
N/C(=N\OC(=O)/C=C/c1ccccc1Cl)c1ccccn1 | -39 | 9.2µM* | nt | -23% | -23% | nt
Cc1ccc(C)c(NC(=O)C2CCN(S(=O)(=O)c3c(C)noc3/C=C/c3cccs3)CC2)c1 | ? | -1%[46.1 µM] | -9% | -2%[46.1 µM] | -19% | -7%
O=C(CNC(=O)c1ccc(S(=O)(=O)N2CCCC2)cc1)N/N=C/c1ccccc1Cl | -63* | 20% | -15% | -5% | ? | -16%
CCOC(=O)C1CCN(C(=O)c2cc3cc(C)ccc3[nH]2)CC1 | 8 | nt | nt | nt | 23% | nt
COc1ccccc1OCCn1c(-c2ccc(Br)cc2)nc2ccccc2c1=O | 21 | 4%[46.1 µM] | -4% | 0%[46.1 µM] | -6% | -13%
CCN1CCc2c(OCc3ccc(C)cc3)cccc2C1=O | 29 | 24%[46.1 µM] | -21% | 10% | 2% | i
Cc1ccc(Cl)cc1N1CCN(C(=O)c2ccc3c(c2)CCN3S(C)(=O)=O)CC1 | -66* | nt | nt | nt | nt | nt
CCC(=O)Nc1cc2nn(-c3ccc(OC)cc3)nc2cc1C | 10 | ? | -8% | -27% | nt | -12%
Fc1cccc(F)c1/C=C/c1ccc2ccccc2n1 | 55 | ? | -12% | ? | -51% | -13%
C[N+]1(CC(=O)c2ccc(-c3ccccc3)cc2)CCOCC1 | nt | nt | -11% | nt | nt | i
COc1ccccc1C(=O)NC(=S)Nc1ccc(NC(=O)c2cccs2)cc1 | -67* | ? | -22% | -24% | ? | -28%
O=C(Nc1nnc(C2=COCCO2)o1)c1ccc([N+](=O)[O-])cc1 | -98* | -11% | -28% | -20% | 10% | i

Screening results as filed in PubChem.
